These results are taken from PubChem BioAssay (NCATS).

Experiment [1] relates to Zika virus NS2B-NS3 protease (unlinked complex). The experiment in a line: Primary screen GU Rhodamine qHTS for Zika virus inhibitors: Unlinked NS2B-NS3 protease assay (AID 1347159). Also: nearly all actives have a fitted effect of over 60% in size. The essentials:
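In dose–response format, inhibition of unlinked protease (25 nM) was measured with 1.5 microM bis-peptide Rhodamine110 substrate. Aprotinin served as the intraplate control.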
On the technique in general: qHTS replaces the single test concentration by a dilution series.

Experiment [2] has as its system Zika virus NS2B-NS3 protease (linked construct). The experiment in a line: Primary screen NINDS Rhodamine qHTS for Zika virus inhibitors (AID 1347160). Also: nearly all actives have a fitted effect of over 55% in size. The essentials:
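Each compound, titrated, sat 15 min with 25 nM linked protease before 1.5 microM Rhodamine110 substrate went in. Fluorescence gain over the next 15 min, in pH 8.0 Tris with Tween 20, gave Hill-fitted curves.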

Inconclusive results are not listed. A call without a number means that no potency is given here. Active and inactive are the calls of the source. Calls follow the shape of the dose curve; as a rule, active = well fitted inhibition curve with a large enough effect; inconclusive = small, poorly fitted or top-dose-only effect; inactive = no such curve, though single readings can be large or run the other way.

Regarding `C[C@@H]1C(=O)O[C@H](C)[C@H]1CC(=O)[C@](C)(O)[C@H]1CC[C@@]2(O)C3=CC(=O)[C@@H]4C[C@@H](O)[C@@H](O)C[C@]4(C)C3CC[C@]12C` (stereo partly specified), the Potency result in experiment [1] and in experiment [2] was “inactive” each time.
As for `C=C(C(=O)O)C1CC(O)C2(C)CCCC(=C)C2C1` (stereo unspecified), the Potency entry in experiment [1] and in experiment [2] was “inactive” each time.
With `Cc1cc(N(C)C)ccc1-c1nc2ccc(-c3nc4ccc(N5CCN(C)CC5)cc4[nH]3)cc2[nH]1`, the Potency entry in experiment [1] and in experiment [2] was “inactive” in each case.
On to `O=C1NC2CCc3nc4ccccc4c(=O)n3C2=Nc2ccccc21` (stereo unspecified), for which the Potency entry in experiment [1] and in experiment [2] was “inactive” in each case.
`C=C[C@H]1[C@H](O[C@@H]2O[C@H](CO)[C@@H](O)[C@H](O)[C@H]2O)OC=C(C(=O)OC)[C@H]1C/C=C(/C=O)[C@@H]1C(C(=O)OC)=CO[C@@H](O[C@@H]2O[C@H](CO)[C@@H](O)[C@H](O)[C@H]2O)[C@@H]1C=C`: the Potency result in experiment [1] and in experiment [2] was “inactive” each time.
As to `COc1c(/C=C/C(C)(C)O)ccc2c1C(=O)OCc1cc(C)cc(O)c1O2`, the Potency entry in experiment [1] and in experiment [2] was “inactive” each time.
Turning to `COc1cc2c(cc1OC)[C@@H]1[C@H](O)[C@@H](OC)C=C3CCN(C2)[C@H]31`, the Potency entry in experiment [1] and in experiment [2] was “inactive” each time.
Turning to `CN(C)C1CCN(C(=O)c2ccc(NC(=O)Nc3ccc(-c4nc(N5CCOCC5)nc(N5CCOCC5)n4)cc3)cc2)CC1`, the Potency result in experiment [1] and in experiment [2] was “inactive” each time.
With `O=C(CCc1ccccc1)N1CCC(O)(Cn2cnc3cc(Cl)ccc3c2=O)CC1`, the Potency entry in experiment [1] and in experiment [2] was “inactive” throughout.
Consider `CO[C@@H](C)Cn1c(=O)n(C)c2cnc3ccc(-c4cncc(C(C)(C)O)c4)cc3c21`, for which the Potency entry in experiment [1] and in experiment [2] was “inactive” each time.
Turning to `COC(=O)CC(C)(O)CC(=O)OCc1ccc(O[C@@H]2O[C@H](CO)[C@@H](O)[C@H](O)[C@H]2O)cc1` (stereo partly specified), the Potency entry in experiment [1] and in experiment [2] was “inactive” in each case.
Consider `N#C[C@@H]1CCCN1C(=O)CNC12CC3CC(CC(O)(C3)C1)C2`, for which the Potency entry in experiment [1] and in experiment [2] was “inactive” throughout.
Turning to `COC(=O)C1=CO[C@@H](O[C@@H]2O[C@H](CO)[C@@H](O)[C@H](O)[C@H]2O)[C@@H]2C(COC(C)=O)=C[C@H](O)[C@H]12`, the Potency entry in experiment [1] and in experiment [2] was “inactive” throughout.
As to `CC1=C(C(=O)O)/C(=C\CO[C@@H]2O[C@H](CO)[C@@H](O)[C@H](O)[C@H]2O)C(OC(=O)/C=C/c2ccc(O)cc2)C1` (stereo partly specified), the Potency entry in experiment [1] and in experiment [2] was “inactive” throughout.
As for `CNC(=O)c1cccc(-c2ccc3c(N4CCOC[C@@H]4C)nc(N4CCOC[C@@H]4C)nc3n2)c1`, the Potency result in experiment [1] and in experiment [2] was “inactive” each time.
For the compound `CC1=CC(=O)C(=C(C)C)CC2C1CCC2(C)O` (stereo unspecified), the Potency result in experiment [1] and in experiment [2] was “inactive” throughout.
With `CCCCC1CCN(CCCC(=O)c2ccccc2C)CC1`, the Potency entry in experiment [1] and in experiment [2] was “inactive” throughout.
Turning to `O=C1N=C(N2CCOCC2)CN1c1ccc(Cl)cc1`, the Potency result in experiment [1] and in experiment [2] was “inactive” throughout.
In the case of `N#Cc1ccc(-c2cnc3[nH]cc(NC(=O)c4cccnc4)c3c2)cc1`, the Potency result in experiment [1] and in experiment [2] was “inactive” throughout.
Consider `CC1=CC2/C=C(\C)CC[C@@H](O)[C@@H](O)[C@@H]3O[C@@H]3C(=O)[C@]23C(=O)N[C@@H](CC(C)C)[C@@H]3[C@@H]1C` (stereo partly specified), for which the Potency entry in experiment [1] and in experiment [2] was “inactive” each time.
Turning to `COc1cc(C(=O)NC2CCN(C)CC2)c(F)cc1Nc1ncc2c(n1)N(C1CCCC1)CC(F)(F)C(=O)N2C`, the Potency entry in experiment [1] and in experiment [2] was “inactive” each time.
For `C[C@@H]1O[C@@H](O[C@@H]2[C@@H](O)[C@H](O[C@H]3CC[C@@]4(C)C(CC[C@]5(C)C4CC=C4[C@@H]6CC(C)(C)CC[C@]6(C(=O)O[C@@H]6O[C@H](CO)[C@@H](O)[C@H](O)[C@H]6O)CC[C@]45C)C3(C)C)O[C@H](C(=O)O)[C@H]2O)[C@H](O)[C@H](O)[C@H]1O` (stereo partly specified), the Potency entry in experiment [1] and in experiment [2] was “inactive” in each case.
As to `CC1(C=O)CC[C@]2(C(=O)O[C@@H]3O[C@H](CO)[C@@H](O)[C@H](O)[C@H]3O)CC[C@]3(C)C(=CCC4[C@@]5(C)C[C@H](O)[C@H](O[C@@H]6OC[C@@H](O)[C@H](O)[C@H]6O)[C@@](C)(CO)C5CC[C@]43C)C2C1` (stereo partly specified), the Potency entry in experiment [1] and in experiment [2] was “inactive” each time.
Take `CSc1ccc(C(=O)N[C@@H]2CCCC[C@@H]2NC(=O)CNC(=O)c2cc(C(F)(F)F)ccc2NC(=O)NC(C)C)cc1`: the Potency entry in experiment [1] and in experiment [2] was “inactive” in each case.
Turning to `Oc1ccc(CNc2ccccc2F)c2cccnc12`, the Potency entry in experiment [1] and in experiment [2] was “inactive” each time.
With `Nc1ccc(/C=C/C(=O)NCc2cc3cc(-c4ccc(C(=O)N5CCC(F)(F)CC5)cc4)cc(-c4ccc(F)cc4)c3o2)cn1`, the Potency result in experiment [1] and in experiment [2] was “inactive” each time.
As to `C/C=C/C=C/C(=O)N1CC[C@]23c4ccccc4N[C@H]4N(C)c5cccc6c5[C@@]42CCN([C@H]6C2OC2(C)C)[C@H]13` (stereo partly specified), the Potency entry in experiment [1] and in experiment [2] was “inactive” throughout.
In the case of `C/C(=C\CC[C@@H](C)[C@H]1CC(O)[C@@]2(C)C3CC[C@H]4C(C)(C)[C@@H](OC5OCC(O)C(O)C5OC5OC(CO)C(O)C(O)C5O)CC[C@@]45C[C@@]35CC(O)[C@]12C)C(=O)O` (stereo partly specified), the Potency result in experiment [1] and in experiment [2] was “inactive” throughout.
